Measurements reported in PubChem BioAssay (NCATS).
For some of these results: Measured potencies and affinities stand elsewhere. The source made the active and inactive calls.

Tests used:
[1] = Ebola virus entry assay, green fluorescence channel
[2] = Ebola virus entry assay, ratio channel readout
[3] = Ebola virus entry assay, blue channel fluorescence
[4] = Ebola virus entry assay, ratio channel
[5] = Ebola virus entry assay, green channel fluorescence
[6] = Ebola virus entry assay, blue channel fluorescence; remark: listed apart in the source
[7] = Ebola virus entry assay, reporter ratio channel; AC50: Channel type: primary unless noted; outcome: Channel type: primary unless noted
[8] = Ebola virus entry assay, blue channel (ratio component)
[9] = Ebola virus entry reporter assay, green channel fluorescence
[10] = Ebola virus entry cell assay, ratio channel

Measured: outcome

Cc1cccc(Nc2ccccc2C(=O)O)c1C
inactive: all assays above

OC(Cn1cncn1)(Cn1cncn1)c1ccc(F)cc1F
inactive: all assays above

O=C(CCCCCCC(=O)Nc1ccccc1)NO
inactive: all assays above

CCOc1ccccc1OCCN[C@H](C)Cc1ccc(OC)c(S(N)(=O)=O)c1
inactive: all assays above

Cc1[nH]c(=O)c(C#N)cc1-c1ccncc1
inactive: all assays above

N[C@@H](C(=O)N[C@@H]1C(=O)N2C(C(=O)O)=C(Cl)CS[C@H]12)c1ccccc1
inactive: all assays above

CC(C)(C)NC(=O)[C@@H]1CN(Cc2cccnc2)CCN1C[C@@H](O)C[C@@H](Cc1ccccc1)C(=O)N[C@H]1c2ccccc2C[C@H]1O
inactive: all assays above

CCN(C)C(=O)Oc1cccc([C@H](C)N(C)C)c1
inactive: all assays above

CC(C)Nc1cccnc1N1CCN(C(=O)c2cc3cc(NS(C)(=O)=O)ccc3[nH]2)CC1
inactive: all assays above

CO[C@@]12[C@H](COC(N)=O)C3=C(C(=O)C(C)=C(N)C3=O)N1C[C@@H]1N[C@@H]12
inactive: all assays above

O=C(c1ccccc1)c1ccc2n1CCC2C(=O)O (configuration not stated)
inactive: all assays above

CC1=C(C(=O)O)N2C(=O)[C@@H](NC(=O)[C@H](N)c3ccc(O)cc3)[C@H]2SC1
inactive: all assays above

CCC1C(=O)OCC1Cc1cncn1C (configuration not stated)
inactive: all assays above

COc1ccc2nc(S(=O)Cc3ncc(C)c(OC)c3C)[nH]c2c1 (configuration not stated)
inactive: all assays above

O[C@@H]1CO[C@H]2[C@@H]1OC[C@@H]2O
inactive: all assays above

CCCCN1C[C@H](O)[C@@H](O)[C@H](O)[C@H]1CO
inactive: all assays above

CS(=O)(=O)OCCCCOS(C)(=O)=O
inactive: all assays above

Nc1nnc(-c2cccc(Cl)c2Cl)c(N)n1
inactive: all assays above

CCN(CC)CCNC(=O)c1cc(Cl)c(N)cc1OC
inactive: all assays above

Cc1onc(-c2c(Cl)cccc2Cl)c1C(=O)N[C@@H]1C(=O)N2[C@@H]1SC(C)(C)[C@@H]2C(=O)O
inactive: all assays above

NS(=O)(=O)c1cc2c(cc1C(F)(F)F)NCNS2(=O)=O
inactive: all assays above

Oc1cn2c(n1)Nc1ccc(Cl)c(Cl)c1C2
inactive: all assays above

COc1ccccc1OCC(O)CN1CCN(CC(=O)Nc2c(C)cccc2C)CC1 (configuration not stated)
inactive: all assays above

O=P(O)(O)C(O)(Cc1cccnc1)P(=O)(O)O
inactive: all assays above

CC(=O)N[C@@H](CS)C(=O)O
inactive: all assays above

Cc1oncc1C(=O)Nc1ccc(C(F)(F)F)cc1
inactive: all assays above

CCCCNC(=O)NS(=O)(=O)c1ccc(C)cc1
inactive: all assays above

CCCc1cc(=O)[nH]c(=S)[nH]1
inactive: all assays above

O=C(O)CCNC(=O)c1ccc(N=Nc2ccc(O)c(C(=O)O)c2)cc1
inactive: all assays above

O=NN(CCCl)C(=O)NC1CCCCC1
inactive: all assays above

COc1cc(C(=O)NCc2ccc(OCCN(C)C)cc2)cc(OC)c1OC
inactive: all assays above

CCCC(=O)Nc1ccc(OCC(O)CNC(C)C)c(C(C)=O)c1 (configuration not stated)
inactive: all assays above

O=C1CCC(N2C(=O)c3ccccc3C2=O)C(=O)N1 (configuration not stated)
inactive: all assays above

CNCCc1ccccn1
inactive: all assays above

Cn1cnc([N+](=O)[O-])c1Sc1ncnc2nc[nH]c12
inactive: all assays above

CCCCc1nc(Cl)c(CO)n1Cc1ccc(-c2ccccc2-c2nn[nH]n2)cc1
inactive: all assays above

O=C1CC[C@@]2(O)[C@H]3Cc4ccc(O)c5c4[C@@]2(CCN3CC2CC2)[C@H]1O5
inactive: all assays above

CN/C(=C\[N+](=O)[O-])NCCSCc1ccc(CN(C)C)o1
inactive: all assays above

CCC1(c2ccccc2)C(=O)NCNC1=O
inactive: all assays above

CN(C)c1nc(N(C)C)nc(N(C)C)n1
not listed: [9]
inactive: all other assays above

O=C(OC1C[C@H]2CC[C@@H](C1)[N+]21CCCC1)C(O)(c1ccccc1)c1ccccc1 (some centres not stated)
inactive: all assays above

NC(=O)NO
not listed: [9]
inactive: all other assays above

COc1cc2c(cc1OC)[C@@H]1CC(=O)[C@@H](CC(C)C)CN1CC2
not listed: [9]
inactive: all other assays above
